{"source": "PubChem BioAssay AID588342", "about": "(National Center for Advancing Translational Sciences (NCATS), 2011)", "note": "Hit rate of the full screen: of about 360,000 compounds, about 25,000 (6.9%) were called active. Not shown: some 9% with an inconclusive outcome. The sample holds actives, similar compounds and a random draw of the others, so the mix is not that of the screen. Values without a mark were called inactive. The call rests on the fitted dose curve; in most records, active means well fitted inhibition curve with a large enough effect; inconclusive means small, poorly fitted or top-dose-only effect; inactive means flat fitted curve, though single readings scatter. Potency means the concentration at half of the fitted maximal effect.", "data": [{"target": "Luciferin 4-monooxygenase (Photinus pyralis) (UniProt P08659)", "sequence (P08659 whole entry, looked up)": "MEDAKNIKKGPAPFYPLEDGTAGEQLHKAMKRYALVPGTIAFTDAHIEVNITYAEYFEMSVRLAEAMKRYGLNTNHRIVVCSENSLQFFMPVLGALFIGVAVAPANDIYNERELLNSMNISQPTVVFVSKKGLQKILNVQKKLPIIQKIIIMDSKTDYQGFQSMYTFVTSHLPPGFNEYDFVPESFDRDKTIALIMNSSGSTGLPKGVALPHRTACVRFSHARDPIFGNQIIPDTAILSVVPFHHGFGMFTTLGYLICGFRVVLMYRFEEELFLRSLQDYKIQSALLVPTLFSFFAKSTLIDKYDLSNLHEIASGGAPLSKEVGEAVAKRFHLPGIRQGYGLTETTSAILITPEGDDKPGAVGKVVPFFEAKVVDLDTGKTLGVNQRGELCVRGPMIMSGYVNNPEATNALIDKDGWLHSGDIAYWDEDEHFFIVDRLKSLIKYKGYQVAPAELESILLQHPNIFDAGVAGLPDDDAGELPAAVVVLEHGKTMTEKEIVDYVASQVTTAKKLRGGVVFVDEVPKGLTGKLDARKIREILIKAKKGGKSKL", "assay": "qHTS profiling assay for firefly luciferase inhibitor/activator using purifed enzyme and Km concentrations of substrates (counterscreen for miR-21 project); further: nearly all actives have a fitted effect of over 55% in size;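 on activity change, negative = inhibition: plate controls were vehicle for no effect and reference inhibitor for full effect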", "settings": "purified FLuc, luminescence inhibition; series mostly up to 57.5 µM; activity change, negative = inhibition: at the top concentration", "outline": "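Purified P. pyralis luciferase, 10 nM final, with Km-level 10 uM D-luciferin and 10 uM ATP in 50 mM Tris acetate pH 7.5, 10 mM Mg acetate, 0.01% Tween-20, 0.05% BSA; 6-point qHTS titration about 60 µM downward; luminescence read.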", "units": {"activity change, negative = inhibition": "%"}, "values": [{"smiles": "COc1ccc(C[C@H](C(=O)O)N2C(=O)c3ccc(C(=O)O)cc3C2=O)cc1", "activity change, negative = inhibition": 2.08}, {"smiles": "O=c1oc(/C=C/c2ccccc2)nc2ccccc12", "activity change, negative = inhibition": -0.823}, {"smiles": "CCOc1cccc(CC(=O)N2CCc3c([nH]c4ccccc34)C2c2ccc(OC)cc2)c1OCC", "note": "(stereo unspecified)", "activity change, negative = inhibition": -2.95}, {"smiles": "Cc1cc(C(=O)N/N=C/c2ccccn2)c2ccccc2n1", "activity change, negative = inhibition": -0.51}, {"smiles": "Cc1onc(-c2ccccc2Cl)c1C(=O)NCCn1ccc2ccccc21", "activity change, negative = inhibition": 11.8}, {"smiles": "CCC(C(=O)OCC(=O)Nc1ccc(C(=O)Nc2ccc(OC)cc2)cc1)c1ccccc1", "note": "(stereo unspecified)", "activity change, negative = inhibition": -15.7}, {"smiles": "COc1ccc(-c2csc(Cc3nc(O)cs3)n2)cc1", "Potency": "2.69 µM (active)"}, {"smiles": "Cc1cc(-c2n[nH]c(=S)n2-c2ccc(C)c(C)c2)no1", "activity change, negative = inhibition": -1.9}, {"smiles": "Cc1ccc(Oc2nc(-c3ccccn3)nc3ccccc23)cc1", "activity change, negative = inhibition": -19.9}, {"smiles": "Cn1nnnc1SCC(=O)N1CCN(Cc2ccccc2)CC1", "activity change, negative = inhibition": 6.53}, {"smiles": "CN1CCN(S(=O)(=O)c2cccc(C(=O)Nc3sccc3C#N)c2)CC1", "activity change, negative = inhibition": -0.762}, {"smiles": "COc1cccc2c(N/N=C/c3ccco3)cc(C)nc12", "activity change, negative = inhibition": -6.22}, {"smiles": "O=C(Nc1ccc(-c2csc(Nc3cccc(C(F)(F)F)c3)n2)cc1)c1cccc(C(F)(F)F)c1", "activity change, negative = inhibition": 1.5}, {"smiles": "O=C(O)c1ccccc1N=N/C(=N/Nc1cc(S(=O)(=O)O)ccc1O)c1ccccc1", "Potency": "16.9 µM (active)"}, {"smiles": "O=C(Nc1ccc2oc(-c3ccc(O)c(Br)c3)nc2c1)c1cc2ccccc2o1", "activity change, negative = inhibition": 2.43}, {"smiles": "O=C(Nc1cc(-c2nc3ccccc3o2)ccc1Cl)c1cc([N+](=O)[O-])ccc1N1CCOCC1", "activity change, negative = inhibition": -12.3}, {"smiles": "CCCn1c(NCc2ccc(N(CC)CC)cc2)nc2ccccc21", "activity change, negative = inhibition": -3.91}, {"smiles": "CCOc1ccccc1C1CC(c2cccc(NS(C)(=O)=O)c2)=NN1C(=O)c1ccccc1", "note": "(stereo unspecified)", "activity change, negative = inhibition": -1.5}, {"smiles": "COc1cc(OC)c(OC)cc1/C=C/c1nc2cc3ccccc3cc2c(=O)n1-c1ccc(F)c(Cl)c1", "activity change, negative = inhibition": -1.28}, {"smiles": "COc1ccc2oc(=O)c(-c3cn4c(n3)sc3cc(OC)ccc34)cc2c1", "activity change, negative = inhibition": -17.1}, {"smiles": "N/C(=N\\OC(=O)CC1CCCCC1)c1ccccc1", "Potency": "2.13 µM (active)"}, {"smiles": "CCn1c(SCC(=O)N/N=C/c2ccccc2OCC(=O)O)nnc1-c1ccc(C(C)(C)C)cc1", "Potency": "26.9 µM (active)"}, {"smiles": "CSc1ccc(CCNC(=O)c2cc(C)nc3c2c(C)nn3-c2cccc(F)c2)cc1", "activity change, negative = inhibition": -1.61}, {"smiles": "CCOc1ccc2nc(N3CCC(C(=O)Nc4cc(C)ccc4C)CC3)sc2c1", "activity change, negative = inhibition": -11.9}, {"smiles": "CCn1c(COc2c(C)cccc2C)nnc1SCc1nc2ccccc2c(=O)[nH]1", "activity change, negative = inhibition": 7.76}, {"smiles": "O=C(CSc1ccccc1)Nc1nnc(/C=C/c2ccccc2)s1", "activity change, negative = inhibition": -1.44}]}]}
